Measurements from PubChem BioAssay (EPA / NIEHS).
Where “and” joins values, the source holds several entries; their conditions need not be identical. Identical values can stand only once. Inconclusive results are not listed. Some structures have more than one record in an assay (separate samples or runs), and their calls can disagree. Calls of active or inactive are those of the source. How the source made its calls, unless noted: active means hit-call score of the fitted dose curve at least 0.9, where 1 is the maximum; inconclusive means response in the unintended direction; inactive means score below 0.9.

How the values were obtained:
[1] = read-out: Cytochrome P450 (CYP24A1_1), CYP24A1 (gene 1591); test: LTEA_HepaRG_CYP24A1_1: Life Technologies and Expression Analysis (LTEA) Assay for Cytochrome P450 (CYP24A1_1) using HepaRG (AID 2283671; active means hit-call score of the fitted dose curve at least 0.9, where 1 is the maximum; inactive means score below 0.9); conditions: mRNA level, 48 h; actives raise or lower the signal
How it was run: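 HepaRG, 48 h exposure, 8-pt half-log series from 100 uM in 0.5% DMSO, duplicates. Readout: TaqMan qRT-PCR of CYP24A1 mRNA, housekeeping-normalized (ACTB/GAPDH/POLR2A). Bidirectional curve fit vs DMSO baseline.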

[2] = ArunA_CellTiter_hNC: Viability Assessment in the ArunA Biomedical's Oris Neural Crest (hNC) Cell Migration Assay (AID 2283752)
How it was run: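 Viability of embryonic neural crest stem cells from the H9 line is scored 72 h after dosing, with DMSO as negative control and baseline. A drop in CellTiter Aqueous One signal indicates cytotoxicity.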

[3] = ArunA_CellTiter_hNP: Viability Assessment in the ArunA Biomedical's Oris Neural Crest (hNC) Cell Migration Assay (AID 2283753)
How it was run: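 H9-derived hNP1 neuroprogenitors, 60,000/well on Matrigel, cultured 16 h, then 72 h chemical exposure in test medium. Cell titer via CellTiter Aqueous One; positive-direction fit vs DMSO.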

[4] = ArunA_Migration_hNP: ArunA Biomedical's Oris Neuroprogenitor (hNP) Cell Migration Assay (AID 2283754)
How it was run: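 Human H9-derived hNP1 neuroprogenitors on Matrigel with LIF/bFGF, plated around seeding stoppers for 16 h at 37C; stoppers removed at start of 72 h chemical exposure. Calcein-AM staining, fluorescence 494/517 nm in detection zone; loss-of-signal vs DMSO; cytochalasin D control.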

[5] = ArunA_Migration_hNC: ArunA Biomedical's Oris Neural Crest (hNC) Cell Migration Assay (AID 2283755)
How it was run: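 Human H9-derived neural crest stem cells, 60,000/well on Matrigel, 16 h at 37C, then 72 h chemical exposure after seeding-stopper removal. Migration into detection zone read as calcein-AM fluorescence (ex494/em517), relative to DMSO.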

[6] = ArunA_NOG_NucleusCount: ArunA Biomedical's Neurite Outgrowth (NOG) Assay for Nucleus Count (AID 2283756)
How it was run: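 Human H9-derived differentiated neurons were exposed for 48 h right after seeding. Hoechst-stained nuclei gated by size and intensity were counted by automated high-content imaging as viable neurons. Loss of signal vs DMSO.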

[7] = ArunA_NOG_NeuriteLength: ArunA Biomedical's Neurite Outgrowth (NOG) Assay for Neurite Length (AID 2283757)
How it was run: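 Differentiated human H9-derived neurons were exposed for 48 h from seeding, then stained with Hoechst and βIII-tubulin. Automated high-content imaging gave total neurite length per valid neuron, counting processes >10 um. Loss of signal was scored versus DMSO.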

[8] = ArunA_NOG_NeuritesPerNeuron: ArunA Biomedical's Neurite Outgrowth (NOG) Assay for Neurites Per Neuron (AID 2283758)
How it was run: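 Differentiated human H9-derived neurons exposed to chemicals for 48 h from seeding, then stained with Hoechst and βIII-tubulin/DyLight 488. Automated imaging counted neurites (processes >10 um) per valid neuron; loss of signal versus DMSO scored.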

[9] = ArunA_NOG_BranchPointsPerNeurite: ArunA Biomedical's Neurite Outgrowth (NOG) Assay for Branch Points Per Neurite (AID 2283759)
How it was run: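 Automated image analysis traced neurites (processes >10 um) from valid cell bodies after Hoechst and βIII-tubulin staining. hNN cells from H9 embryonic stem cells, 48 h exposure. Fitted bidirectionally against DMSO.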

[10] = system: zebrafish Estrogen Receptor (ESR2B), gene 317733; test: ATG_zfER2b_XSP1: Attagene TRANS-FACTORIAL Multi-Species (XSP1) HepG2 Assay for zebrafish Estrogen Receptor (ESR2B) (AID 2283773)
How it was run: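 HepG2 cells transiently transfected with multiple GAL4-UAS reporter units expressing chimeric zebrafish ER2b-Gal4; 24 h chemical exposure with 3 nM 6-alpha-fluorotestosterone present. Reporter mRNA measured by RT-PCR and capillary electrophoresis; gain of signal fitted versus DMSO.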

[11] = system: frog Estrogen Receptor (ESR2), gene 100174814; test: ATG_frER2_XSP1: Attagene TRANS-FACTORIAL Multi-Species (XSP1) HepG2 Assay for frog Estrogen Receptor (ESR2) (AID 2283774)
How it was run: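 HepG2 cells transiently transfected with GAL4-UAS multiplexed reporter units expressing chimeric NR-Gal4 proteins; reporter mRNA measured 24 h after dosing by RT-PCR, FAM labeling, HpaI digestion and capillary electrophoresis. Gain-of-signal relative to DMSO; 3 nM 6-alpha-fluorotestosterone present.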

[12] = Tanguay_ZF_120hpf_ActivityScore_legacy: (Legacy) Oregon State University Tanguay Lab 120 Hour Post-fertilization zebrafish Assay Score for Activity (AID 2283742)
How it was run: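 Tropical 5D wild-type zebrafish embryos, dechorionated with pronase at 4 hpf, were exposed singly from 6 hpf to 120 hpf statically at 28C in 0.64% DMSO. Malformations and mortality were scored as binary by brightfield, with the activity score combining 18 morphology components.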

Measured: AC50

CCCCC=O
inactive: [1]

O=C(CCCN1CCC(O)(c2ccc(Cl)cc2)CC1)c1ccc(F)cc1
active: [3] 12.4 µM | [4] 50 µM and 61.7 nM | [5] 5.34 µM | [6] 78.9 µM | [7] 78.1 µM | [8] 77.9 µM | [9] 73.3 µM
inactive: [2] | [5]

OCC(CO)(CBr)CBr
inactive: [2] | [3] | [4] | [5] | [6]

C[C@]12CC[C@@H]3c4ccc(O)cc4CC[C@H]3[C@@H]1C[C@@H](O)[C@@H]2O
active: [10] 0.0143 µM | [11] 0.0279 µM

CCCCCCCCCCCCCCC
inactive: [12]
